According to the supplement of paper PMC11732987, “Enantioselective OTUD7B fragment discovery through chemoproteomics screening and high-throughput optimisation” (Communications Chemistry, 2025):

How the values were obtained:
Experiment in all cases: log2 ratio of Biotin-Ahx-Ub-VS probe labelling (fragment/DMSO); higher = less target engagement (more negative = stronger competition), active = hit call of the paper (q ≤ 0.05, log2 ratio ≤ -1)
Conditions in all cases: compound concentration: 200 uM; treatment time: 3 h
[1] = biological target: USP34 (UniProt Q70CQ2)
Method in brief: (§1)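 Labelled DUBs were enriched with NeutrAvidin, digested with LysC and trypsin, and run by diaPASEF LC-MS/MS. The labelling used Biotin-Ahx-Ub-VS at 0.5 µM final for 1 h on HEK293T lysate (495 µg per sample) previously treated in triplicate with fragment at 200 µM or vehicle for 3 h. Values are average log2 fragment/vehicle ratios by unpaired t-test on global-median-normalised Spectronaut quantities of proteins with ≥2 unique peptides.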

[2] = biological target: T1, USP36 (UniProt Q9P275)
T1 sequence (whole entry): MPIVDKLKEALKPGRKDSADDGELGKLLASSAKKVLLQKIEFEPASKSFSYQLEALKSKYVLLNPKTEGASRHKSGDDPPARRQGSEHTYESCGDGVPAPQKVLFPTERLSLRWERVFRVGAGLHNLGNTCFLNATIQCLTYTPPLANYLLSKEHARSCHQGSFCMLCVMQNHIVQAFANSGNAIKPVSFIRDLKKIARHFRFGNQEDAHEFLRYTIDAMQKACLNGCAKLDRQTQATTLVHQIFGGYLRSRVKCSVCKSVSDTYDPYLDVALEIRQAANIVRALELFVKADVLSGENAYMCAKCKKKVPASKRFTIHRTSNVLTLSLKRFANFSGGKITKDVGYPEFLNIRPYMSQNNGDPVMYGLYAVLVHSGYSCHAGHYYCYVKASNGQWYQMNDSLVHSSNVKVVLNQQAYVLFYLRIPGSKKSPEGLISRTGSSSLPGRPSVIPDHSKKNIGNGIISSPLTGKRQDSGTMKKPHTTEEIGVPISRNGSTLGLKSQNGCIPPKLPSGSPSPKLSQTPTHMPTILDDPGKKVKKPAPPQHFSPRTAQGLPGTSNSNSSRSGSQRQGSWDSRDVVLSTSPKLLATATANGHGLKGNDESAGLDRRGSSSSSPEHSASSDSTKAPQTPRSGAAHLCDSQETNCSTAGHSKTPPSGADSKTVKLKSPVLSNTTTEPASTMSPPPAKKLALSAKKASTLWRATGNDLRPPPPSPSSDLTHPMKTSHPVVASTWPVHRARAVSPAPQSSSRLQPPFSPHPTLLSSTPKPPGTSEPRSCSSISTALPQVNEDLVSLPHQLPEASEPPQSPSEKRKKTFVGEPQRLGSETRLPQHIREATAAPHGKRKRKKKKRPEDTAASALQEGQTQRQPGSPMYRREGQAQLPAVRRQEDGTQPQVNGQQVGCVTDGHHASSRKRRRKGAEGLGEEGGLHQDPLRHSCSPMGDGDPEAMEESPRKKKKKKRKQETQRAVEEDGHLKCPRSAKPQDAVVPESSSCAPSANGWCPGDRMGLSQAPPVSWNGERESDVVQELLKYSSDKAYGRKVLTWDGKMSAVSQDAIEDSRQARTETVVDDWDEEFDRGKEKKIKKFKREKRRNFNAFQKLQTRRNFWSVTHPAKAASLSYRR
Method in brief: as §1

[3] = biological target: T2, USP38 (UniProt Q8NB14)
T2 sequence (whole entry): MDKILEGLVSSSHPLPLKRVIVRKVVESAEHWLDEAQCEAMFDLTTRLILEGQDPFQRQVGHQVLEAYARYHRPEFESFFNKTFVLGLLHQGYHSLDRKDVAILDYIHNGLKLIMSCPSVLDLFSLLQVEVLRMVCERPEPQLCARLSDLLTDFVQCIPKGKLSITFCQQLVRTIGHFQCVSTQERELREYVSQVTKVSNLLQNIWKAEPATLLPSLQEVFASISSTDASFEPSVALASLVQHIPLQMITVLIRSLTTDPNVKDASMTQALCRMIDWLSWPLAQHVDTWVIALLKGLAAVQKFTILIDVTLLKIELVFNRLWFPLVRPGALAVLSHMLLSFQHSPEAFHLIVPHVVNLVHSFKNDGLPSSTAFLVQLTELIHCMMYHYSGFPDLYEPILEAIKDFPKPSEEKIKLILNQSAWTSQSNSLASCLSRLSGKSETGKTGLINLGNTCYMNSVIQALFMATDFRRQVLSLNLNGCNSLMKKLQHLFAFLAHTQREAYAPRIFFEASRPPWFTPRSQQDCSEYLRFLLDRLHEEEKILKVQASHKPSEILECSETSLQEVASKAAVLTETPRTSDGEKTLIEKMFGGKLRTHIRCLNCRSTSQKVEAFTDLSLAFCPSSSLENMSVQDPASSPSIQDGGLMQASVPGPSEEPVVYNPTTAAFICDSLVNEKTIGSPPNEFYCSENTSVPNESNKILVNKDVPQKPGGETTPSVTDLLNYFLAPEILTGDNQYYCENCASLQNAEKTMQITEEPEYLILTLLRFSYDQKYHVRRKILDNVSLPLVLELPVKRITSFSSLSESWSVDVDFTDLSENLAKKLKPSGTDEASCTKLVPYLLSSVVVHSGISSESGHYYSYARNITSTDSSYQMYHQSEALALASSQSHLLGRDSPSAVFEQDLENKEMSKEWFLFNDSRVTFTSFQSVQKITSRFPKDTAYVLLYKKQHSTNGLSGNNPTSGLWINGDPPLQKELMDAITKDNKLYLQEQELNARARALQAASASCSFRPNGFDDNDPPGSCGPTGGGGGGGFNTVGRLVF
Method in brief: as §1

[4] = biological target: T3, USP39 (UniProt Q53GS9)
T3 sequence (whole entry): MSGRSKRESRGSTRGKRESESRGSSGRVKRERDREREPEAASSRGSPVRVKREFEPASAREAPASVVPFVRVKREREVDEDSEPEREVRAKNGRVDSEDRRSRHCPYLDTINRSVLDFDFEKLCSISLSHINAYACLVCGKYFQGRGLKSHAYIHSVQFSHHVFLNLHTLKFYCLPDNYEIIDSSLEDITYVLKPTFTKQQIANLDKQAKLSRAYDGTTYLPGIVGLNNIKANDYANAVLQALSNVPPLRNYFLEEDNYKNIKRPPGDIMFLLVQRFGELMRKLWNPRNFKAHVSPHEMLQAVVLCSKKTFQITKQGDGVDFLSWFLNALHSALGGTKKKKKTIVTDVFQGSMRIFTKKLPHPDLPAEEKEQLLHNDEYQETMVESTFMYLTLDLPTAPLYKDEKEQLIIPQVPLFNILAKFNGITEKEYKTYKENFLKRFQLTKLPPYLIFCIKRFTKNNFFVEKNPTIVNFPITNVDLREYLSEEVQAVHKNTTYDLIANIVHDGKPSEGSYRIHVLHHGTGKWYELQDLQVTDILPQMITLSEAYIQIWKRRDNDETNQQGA
Method in brief: as §1

[5] = biological target: T4, USP4 (UniProt Q13107)
T4 sequence (whole entry): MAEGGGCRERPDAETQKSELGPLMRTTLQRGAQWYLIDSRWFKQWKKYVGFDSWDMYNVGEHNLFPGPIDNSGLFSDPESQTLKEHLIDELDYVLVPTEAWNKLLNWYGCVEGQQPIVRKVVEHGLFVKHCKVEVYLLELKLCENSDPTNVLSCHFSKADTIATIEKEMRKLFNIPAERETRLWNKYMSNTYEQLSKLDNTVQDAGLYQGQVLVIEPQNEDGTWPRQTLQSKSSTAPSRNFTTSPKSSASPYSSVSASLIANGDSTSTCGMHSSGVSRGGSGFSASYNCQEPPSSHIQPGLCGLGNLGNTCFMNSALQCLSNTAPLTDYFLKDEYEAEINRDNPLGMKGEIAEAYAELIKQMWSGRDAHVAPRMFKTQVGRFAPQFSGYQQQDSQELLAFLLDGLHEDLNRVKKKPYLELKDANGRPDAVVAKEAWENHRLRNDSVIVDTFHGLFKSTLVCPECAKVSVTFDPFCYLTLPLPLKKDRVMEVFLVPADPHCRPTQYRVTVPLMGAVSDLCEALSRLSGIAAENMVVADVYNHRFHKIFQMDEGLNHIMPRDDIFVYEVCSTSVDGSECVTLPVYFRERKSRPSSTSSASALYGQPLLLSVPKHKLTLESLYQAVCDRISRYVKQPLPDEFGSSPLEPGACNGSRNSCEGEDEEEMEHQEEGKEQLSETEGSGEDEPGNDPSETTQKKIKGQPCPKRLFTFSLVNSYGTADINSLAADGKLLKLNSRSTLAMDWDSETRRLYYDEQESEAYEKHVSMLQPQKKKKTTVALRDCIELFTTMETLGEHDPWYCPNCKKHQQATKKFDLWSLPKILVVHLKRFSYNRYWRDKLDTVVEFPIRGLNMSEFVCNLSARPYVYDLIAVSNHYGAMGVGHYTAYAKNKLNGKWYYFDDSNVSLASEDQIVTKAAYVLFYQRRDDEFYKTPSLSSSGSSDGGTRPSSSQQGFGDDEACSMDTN
Method in brief: as §1

Measured: log2 ratio of Biotin-Ahx-Ub-VS probe labelling

Sequence of USP34 (Q70CQ2 whole entry, the tested form may be a part): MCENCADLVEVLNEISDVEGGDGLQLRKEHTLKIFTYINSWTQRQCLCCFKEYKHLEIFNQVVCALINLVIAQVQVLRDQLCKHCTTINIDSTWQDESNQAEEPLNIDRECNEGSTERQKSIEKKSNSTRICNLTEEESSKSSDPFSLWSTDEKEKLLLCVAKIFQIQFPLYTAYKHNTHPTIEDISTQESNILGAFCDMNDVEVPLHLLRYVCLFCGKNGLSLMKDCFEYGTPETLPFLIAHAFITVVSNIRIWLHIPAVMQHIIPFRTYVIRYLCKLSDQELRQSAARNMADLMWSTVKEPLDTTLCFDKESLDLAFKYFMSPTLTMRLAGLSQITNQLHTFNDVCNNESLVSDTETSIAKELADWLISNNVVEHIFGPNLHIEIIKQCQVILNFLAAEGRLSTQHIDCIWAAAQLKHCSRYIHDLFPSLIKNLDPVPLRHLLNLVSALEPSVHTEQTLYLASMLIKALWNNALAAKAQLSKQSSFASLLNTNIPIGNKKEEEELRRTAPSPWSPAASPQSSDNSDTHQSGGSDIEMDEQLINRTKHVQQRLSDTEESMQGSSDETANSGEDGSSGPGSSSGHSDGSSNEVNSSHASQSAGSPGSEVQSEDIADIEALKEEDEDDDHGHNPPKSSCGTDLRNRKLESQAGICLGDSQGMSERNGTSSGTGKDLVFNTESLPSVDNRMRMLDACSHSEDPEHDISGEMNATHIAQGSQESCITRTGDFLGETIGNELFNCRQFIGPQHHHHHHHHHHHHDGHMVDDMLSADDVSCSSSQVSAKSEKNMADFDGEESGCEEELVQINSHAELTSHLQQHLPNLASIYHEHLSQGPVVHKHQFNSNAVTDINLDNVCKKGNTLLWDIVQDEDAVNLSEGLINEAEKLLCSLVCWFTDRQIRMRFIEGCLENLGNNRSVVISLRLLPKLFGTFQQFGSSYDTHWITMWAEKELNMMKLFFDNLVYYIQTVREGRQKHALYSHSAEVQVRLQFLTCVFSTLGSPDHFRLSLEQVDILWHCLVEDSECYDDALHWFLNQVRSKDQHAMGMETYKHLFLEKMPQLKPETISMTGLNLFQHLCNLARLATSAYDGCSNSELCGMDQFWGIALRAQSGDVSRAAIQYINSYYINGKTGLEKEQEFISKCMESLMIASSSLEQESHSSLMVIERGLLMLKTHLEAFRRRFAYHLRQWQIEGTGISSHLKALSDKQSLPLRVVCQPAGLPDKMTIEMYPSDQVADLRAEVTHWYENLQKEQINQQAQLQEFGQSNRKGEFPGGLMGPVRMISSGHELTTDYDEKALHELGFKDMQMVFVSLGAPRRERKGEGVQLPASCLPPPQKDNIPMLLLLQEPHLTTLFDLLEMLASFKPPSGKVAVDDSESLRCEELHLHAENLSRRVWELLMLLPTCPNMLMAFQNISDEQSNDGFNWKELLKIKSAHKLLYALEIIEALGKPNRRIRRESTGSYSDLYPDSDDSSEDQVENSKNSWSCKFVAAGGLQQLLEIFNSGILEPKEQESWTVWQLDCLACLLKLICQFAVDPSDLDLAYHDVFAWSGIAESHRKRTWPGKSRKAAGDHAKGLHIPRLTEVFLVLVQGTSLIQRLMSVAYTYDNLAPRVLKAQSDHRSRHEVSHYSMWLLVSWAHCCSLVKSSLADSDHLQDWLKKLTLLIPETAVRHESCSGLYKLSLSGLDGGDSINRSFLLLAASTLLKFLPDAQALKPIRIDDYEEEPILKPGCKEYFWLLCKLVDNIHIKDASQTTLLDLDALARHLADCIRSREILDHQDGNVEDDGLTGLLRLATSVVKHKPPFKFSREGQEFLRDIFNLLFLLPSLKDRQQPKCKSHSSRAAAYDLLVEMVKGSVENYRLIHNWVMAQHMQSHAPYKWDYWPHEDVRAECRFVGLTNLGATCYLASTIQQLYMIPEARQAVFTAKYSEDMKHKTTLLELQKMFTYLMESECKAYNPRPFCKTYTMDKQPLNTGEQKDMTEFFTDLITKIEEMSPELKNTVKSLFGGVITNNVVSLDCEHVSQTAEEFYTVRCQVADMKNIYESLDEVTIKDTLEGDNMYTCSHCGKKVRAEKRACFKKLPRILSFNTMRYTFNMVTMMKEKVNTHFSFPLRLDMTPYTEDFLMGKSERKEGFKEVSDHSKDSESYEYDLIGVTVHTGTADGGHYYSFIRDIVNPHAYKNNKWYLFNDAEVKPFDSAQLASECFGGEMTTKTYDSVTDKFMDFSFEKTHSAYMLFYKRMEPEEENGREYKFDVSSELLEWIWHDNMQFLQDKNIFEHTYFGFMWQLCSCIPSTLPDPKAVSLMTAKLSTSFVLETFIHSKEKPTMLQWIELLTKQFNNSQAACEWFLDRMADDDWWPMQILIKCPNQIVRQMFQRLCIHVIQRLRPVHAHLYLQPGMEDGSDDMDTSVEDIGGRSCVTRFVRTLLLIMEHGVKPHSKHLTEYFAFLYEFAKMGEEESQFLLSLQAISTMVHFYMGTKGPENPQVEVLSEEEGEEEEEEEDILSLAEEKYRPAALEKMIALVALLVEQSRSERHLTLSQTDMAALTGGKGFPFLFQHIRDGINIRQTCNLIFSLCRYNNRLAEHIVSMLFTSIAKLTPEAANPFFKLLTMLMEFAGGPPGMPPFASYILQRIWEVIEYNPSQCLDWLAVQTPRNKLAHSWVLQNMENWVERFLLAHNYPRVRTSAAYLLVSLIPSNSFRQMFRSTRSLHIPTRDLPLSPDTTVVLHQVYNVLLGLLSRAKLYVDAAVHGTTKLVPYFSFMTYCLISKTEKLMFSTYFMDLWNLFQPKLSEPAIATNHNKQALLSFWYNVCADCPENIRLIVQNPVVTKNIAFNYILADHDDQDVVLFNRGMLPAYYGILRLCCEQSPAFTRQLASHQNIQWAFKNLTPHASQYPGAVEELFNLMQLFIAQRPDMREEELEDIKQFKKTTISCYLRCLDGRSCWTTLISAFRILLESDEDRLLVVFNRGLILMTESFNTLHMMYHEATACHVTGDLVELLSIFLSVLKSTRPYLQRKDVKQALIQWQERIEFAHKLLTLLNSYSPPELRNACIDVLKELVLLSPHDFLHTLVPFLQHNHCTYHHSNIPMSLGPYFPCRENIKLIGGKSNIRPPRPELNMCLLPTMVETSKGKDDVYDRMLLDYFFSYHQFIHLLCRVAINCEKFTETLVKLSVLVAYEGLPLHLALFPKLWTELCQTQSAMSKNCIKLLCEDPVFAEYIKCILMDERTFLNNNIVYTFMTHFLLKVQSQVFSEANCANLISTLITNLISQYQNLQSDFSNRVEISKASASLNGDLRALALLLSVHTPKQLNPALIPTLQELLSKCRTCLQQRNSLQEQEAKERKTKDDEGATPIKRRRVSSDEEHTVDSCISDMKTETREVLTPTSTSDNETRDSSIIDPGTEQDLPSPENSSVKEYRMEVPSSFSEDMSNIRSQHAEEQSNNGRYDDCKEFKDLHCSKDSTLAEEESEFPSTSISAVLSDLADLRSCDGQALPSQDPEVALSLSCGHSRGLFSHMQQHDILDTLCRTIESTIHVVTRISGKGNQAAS

O=C(CCl)N(C1=CCCCC1)C1CC1
inactive: [1] -0.0141 | [2] -0.116 | [3] -0.172 | [4] -0.177 | [5] 0.0249
